# FLuc counter: qHTS profiling assay for firefly luciferase inhibitor/activator using purifed enzyme and Km concentrations of substrates (counterscreen for miR-21 project) | Potency, µM (highest dose often 57.5 µM), inactives show at the highest dose activity change, negative = inhibition, most hits filed as inhibitors | actives 6.9% (n = 360,000) | purified FLuc, Km substrates, luminescence inhibition | Luciferin 4-monooxygenase (Photinus pyralis), P08659;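 note: plate controls were vehicle for no effect and reference inhibitor for full effect; nearly all actives have a fitted effect of over 55% in size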
# Target sequence (P08659 whole entry, looked up): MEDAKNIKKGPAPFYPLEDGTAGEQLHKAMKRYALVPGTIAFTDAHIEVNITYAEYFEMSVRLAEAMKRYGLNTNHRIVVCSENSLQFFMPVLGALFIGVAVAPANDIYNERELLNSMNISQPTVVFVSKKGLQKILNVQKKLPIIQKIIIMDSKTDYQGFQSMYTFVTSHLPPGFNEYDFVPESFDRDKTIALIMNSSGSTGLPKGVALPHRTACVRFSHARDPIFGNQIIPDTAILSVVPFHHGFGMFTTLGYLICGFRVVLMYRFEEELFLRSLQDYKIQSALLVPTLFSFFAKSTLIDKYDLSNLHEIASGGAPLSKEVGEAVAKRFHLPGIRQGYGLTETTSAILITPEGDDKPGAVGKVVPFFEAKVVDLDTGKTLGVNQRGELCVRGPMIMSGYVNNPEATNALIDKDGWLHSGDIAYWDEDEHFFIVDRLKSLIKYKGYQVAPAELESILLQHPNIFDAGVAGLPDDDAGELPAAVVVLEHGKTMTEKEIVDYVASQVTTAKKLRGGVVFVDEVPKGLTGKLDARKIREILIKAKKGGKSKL
#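 Biochemical qHTS of compounds, final roughly 60 µM downward over six points, against 10 nM purified firefly luciferase using Km concentrations of substrates (10 uM D-luciferin, 10 uM ATP) in Tris acetate pH 7.5 buffer; luminescence output.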
# SMN2 splice up: qHTS Assay for Enhancers of SMN2 Splice Variant Expression | Potency, µM (titrated, usually from 46.1 µM), inactives show at the top dose activity change, positive = activation, hits mostly activators | AID 1458, 2008 | actives 2.8% (n = 210,000) | HEK293 SMN2-luciferase splicing reporter, luminescence, 30-36 h; note: % of control where 0% means no effect; nearly all actives have a fitted effect of over 55% in size
#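 qHTS luciferase splicing reporter: luminescence rises when SMN2 exon 7 is included in transfected HEK293 cells. Compound exposure lasted 30-36 h at 37C, with 4.5 mM final sodium butyrate as control, followed by a ONE-Glo read.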
# Rab9 prom act: qHTS Assay for Rab9 Promoter Activators; Huh7 Rab9 promoter-luciferase reporter, luminescence, 24 h; Potency, µM (series often up to 9.22 µM), without a hit: top-dose activation, negative = inhibition, actives largely listed as activators; actives 2.8% (n = 320,000); note: % of control where 0% means no effect; nearly all actives have a fitted effect of over 60% in size
#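 Promoter activation is measured as luciferase luminescence in Huh7 cells stably transfected with a Rab9 promoter–luciferase construct, following 24 h compound exposure at 37 °C and 10 min reagent incubation at ambient temperature.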
# ELG1 genotox: qHTS screen for small molecules that induce genotoxicity in human embryonic kidney (HEK293T) cells expressing luciferase-tagged ELG1 | HEK293T ELG1-luciferase reporter, luminescence, 16 h | Potency, µM (titrated, usually from 46 µM), for inactives: top-dose activity change, positive = activation, actives largely listed as activators | actives 1.3% (n = 330,000); note: % of control where 0% means no effect; nearly all actives have a fitted effect of over 60% in size
#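 Genotoxic stress is detected as increased luminescence from luciferase-tagged ELG1 in HEK293T cells, measured with ONE-Glo after a 16 hr treatment at 37 °C.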
# NPC1 promoter act: qHTS Assay for NPC1 Promoter Activators; Huh7 NPC1 promoter luciferase reporter, 24 h; Potency, µM (top dose mostly 9.22 µM), inactives show top-dose activation, usual class: activators; actives 2.4% (n = 320,000); AID 485313, 2010; note: % of control where 0% means no effect; nearly all actives have a fitted effect of over 60% in size
#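 Compounds in DMSO were transferred onto Huh7 NPC1-luciferase reporter cells pre-incubated 2 h; after 24 h at 37 °C, Amplite reagent was dispensed and luminescence recorded 10 min later.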
# * = called active by the depositor; u = inconclusive; x = no result given; [ ] = remark or other dose. This is a sample that favours compounds with a hit; in the whole collection about 7.5% have one here. Calls come from the whole dose curve; as a rule, active = well fitted curve in the direction sought with a large enough effect; inconclusive = small, poorly fitted or top-dose-only effect, or another doubt; inactive = no such curve, though single readings can be large; an effect the other way counts as inactive or inconclusive. Potency is the fitted concentration of half-maximal effect.
SMILES,FLuc counter,SMN2 splice up,Rab9 prom act,ELG1 genotox,NPC1 promoter act
CCC(=O)Nc1cccc(NC(=O)c2ccc3c(c2)OCO3)c1,15µM*,u,29%,7%,17%
Cc1cc(C(=O)Nc2ccc(C)c(C)c2)n(-c2ccccc2)n1,-13%,x,-11%,-3%,-1%
CCOc1ccc(CCNC(=O)c2cccc(-n3cnnn3)c2)cc1OCC,5%,x,-2%,-2%,-5%
CCOC(=O)c1c(C)[nH]c(C(=O)COC(=O)[C@H](C)NC(=O)c2ccccc2Cl)c1C,21µM*,19%,29%,u,12%
N#C/C(=C\c1cccs1)C(=O)c1ccccc1,15µM*,x,8%,4%,2%
COc1ccc(NC(=O)C2=Cc3ccccc3OC2)cc1,1.5µM*,7.9µM*,0.56µM*,0.52µM*,0.4µM*
COc1cc(NC(=O)CSc2nnc3n2C(C)(C)Cc2ccccc2-3)cc(OC)c1,0%,-34%,1%,-12%,-1%
Cc1ccc(NC(=O)Cn2c(=O)n(-c3ccc(C)cc3)c(=O)c3c2cnn3C)cc1,-1%,7%,x,x,x
Cc1cc2ccccc2n2c(SCC(=O)N3CCOCC3)nnc12,2%,x,-7%,-12%,-4%
CC(C)(C)NC(=O)C[C@H]1C[C@H](C(=O)N2CCCCC2)[C@@]2(C)c3[nH]c4cc(-c5ccco5)ccc4c3CCN2C1=O,x,x,x,-2%,x
Cn1c(SCc2nc3ccccc3s2)nnc1-c1cccs1,u,-12%,6%,u,18%
COc1cc(/C=C2\CCC(C3CCCC3)C2=O)ccc1OC(C)C (centres undefined),15µM*,x,0%[1.84 µM],17%,-5%
COc1cccc(-c2ccc3c(N)c(C(=O)c4ccc(F)cc4)sc3n2)c1,-4%,-25%,x,x,x
CCN(CC)Cc1c(C(=O)N/N=C/c2cccc3ccccc23)nnn1-c1nonc1N,-6%,x,-15%,1%,-5%
O=C(O)COc1ccc2c(c1)CCCC2,-25%,-1%,1%,-2%,0%
COc1ccc(-c2nc(C#N)c(NCCCn3ccnc3)o2)cc1OC,15µM*,6.3µM*,20%,u,24%
Cc1ccc(OCCNC(=O)c2ccccc2SCC(=O)N2CCCC2)cc1,1%,x,-4%,1%,-1%
CC1CCc2c(sc3ncn(Cc4ccc(C(=O)O)cc4)c(=O)c23)C1 (centres undefined),21µM*,28%,19%,u,20%
CCn1ncc(Br)c1C(=O)Nc1ccc(C(C)C)cc1,u,x,1%,11%,u
CN(C)c1ccc(N=Nc2ccccc2C(=O)OCC(=O)NCC2CCCCC2)cc1,4.8µM*,24%,20%,-3%,8%
COc1ccc(OC(=O)N2CCOCC2)cc1,1%,x,12%,6%,4%
CS(=O)(=O)c1ccc2nc(NC(=O)c3cccc(Cl)c3)sc2c1,u,x,1%[1.84 µM],12%,17%
CCn1nccc1C(=O)Nc1ccc(Cl)cn1,u,20%,27%,u,26%
COc1ccc(CC(=O)NNC(=O)c2ccc(SCc3cc(F)ccc3F)c([N+](=O)[O-])c2)cc1,1%,-2%,5%,9%,-12%
O=C(CCC(=O)OCC(=O)c1ccc(Cl)cc1)NC1CCCCC1,-16%,-2%,2%,-1%,-1%
SMILES,FLuc counter,SMN2 splice up,Rab9 prom act,ELG1 genotox,NPC1 promoter act
CCOC(=O)c1sc(NC(=O)c2ccc(Cl)s2)cc1C,0.6µM*,7.9µM*,1µM*,2.3µM*,u
CCCc1cc(=O)n2[nH]c(-c3ccccc3)cc2n1,17µM*,11µM*,2.8µM*,u,4µM*
O=C(NCc1ccccc1)Nc1cccn(Cc2ccccc2)c1=O,11µM*,-18%,-7%,-2%,1%
Cc1cc(C)c(NN=c2c(=O)c3ccccc3c2=O)c(C)c1,0.95µM*,13µM*,1.8µM*,u,2.8µM*
O=C(Nc1ccc(F)c(Cl)c1)c1ccc2c(c1)OCO2,4.8µM*,x,1.3µM*,u,1.8µM*
COc1cccc(C(=O)Nc2nnc(SCC(=O)NC3CC3)s2)c1,5.4µM*,x,u,u,u
CN(C)/C=N/c1nc2ccc3c(c2s1)CCCC3,6µM*,14µM*,3.5µM*,u,2.5µM*
COc1ccc2cc(C(=O)/C=C/c3cc(OC)c(O)c(OC)c3)ccc2c1,1.9µM*,x,-1%,-37%,u
CC1CCCC(NC(=O)c2ccc3c(SCC(=O)O)c4c(nc3c2)CCC4)C1C (centres undefined),17µM*,x,-5%,1%,0%
Cc1csc(NC(=O)/C=C/c2ccco2)n1,6.7µM*,16µM*,2.8µM*,u,13%
CCc1ccc(NC(=O)[C@H](CSCc2ccccc2)N2Cc3ccccc3C2=O)cc1,2%,1%,x,x,x
COc1ccc2c(c1)O/C(=C\c1ccco1)C2=O,0.6µM*,x,4µM*,u,4.5µM*
O=C(Nc1cccc(Cl)c1)NC1CC2CCC1C2 (centres undefined),24µM*,x,16%,10%,26%
CCS(=O)(=O)N1CCc2nc(-c3ccccc3)sc2C1,4.8µM*,x,1.1µM*,u,0.63µM*
O=[N+]([O-])c1ccccc1/C=N\N1CCN(c2ccccc2)CC1,u,x,u,7%,24%
O=C(NC1CC1)c1cccc(Nc2ccc(-c3ccc4c(c3)OCCO4)nn2)c1,0.6µM*,u,2µM*,u,u
Cc1ccc(-n2[nH]c(C)c(C=Nc3ccc(Br)cn3)c2=O)cc1,-12%,-6%,11%,8%,10%
COc1cc(C(O)P(=O)(OC2CCCCC2)c2ccc(N(C)C)cc2)cc(OC)c1OC (centres undefined),7%,-1%,-9%,0%,-7%
O=C(Nc1cccc(C(=O)N2CCN(c3ccc(F)cc3)CC2)c1)c1nsc2ccccc12,0.85µM*,x,x,x,x
O=C(COC(=O)c1ccco1)Nc1ccc(Br)cc1,9.5µM*,-5%,3%,-1%,2%
Cc1ccc(SCC(=O)NCC2CCCO2)cc1 (centres undefined),-6%,x,6%,4%,4%
O=C(NCc1cccc(F)c1)c1ccc(CN2CC(=O)N3CCCCC3C2=O)cc1 (centres undefined),-3%,x,x,x,x
Cc1ccc2nc(/C(C#N)=N/O)[nH]c2c1,13µM*,5%,-9%,-4%,8%
N#Cc1nc(-c2cccc3ccccc23)oc1NCC1CCCO1 (centres undefined),12µM*,x,25%,u,7%
CCOc1ccc(NC(=O)CSc2nnc(NC(=O)Nc3ccccc3)s2)cc1,-2%,x,x,x,x
